Each structure is given as a SMILES string. Active and inactive are the calls of the source. How the calls were made is not given here.
Potency means the concentration at half of the fitted maximal effect.

The assay has as its system HIV-1 nucleocapsid protein NCp7 (binding to TG oligonucleotide). The experiment in a line: HIV Nucleocapsid (AID 346).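 Further: potency is for inhibitors that block NC binding and lower polarization.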 Particulars: HIV-1 NC / fluorescein-TGTGTGTG probe, fluorescence polarization. The procedure, abridged:
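Fluorescence polarization readout: labelled TG4xF oligo (10 nM) with 100 nM nucleocapsid protein, high-salt (250mM NaCl) Hepes pH 7.5 buffer containing zinc and fresh reducing agents. Compounds added by pin tool; incubation 1 hr, room temperature.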
(In general: In fluorescence polarisation assays a small probe gives low polarisation when free and higher when bound to something large.)
On to `CC(=O)N1CCC[C@@]2(CCN(Cc3ccccc3)C2)C1`, for which the Potency is > 20 µM (inactive).
Consider `COCC(=O)N1CCC2(CCCN(c3ccc(-c4ccccc4)cc3)C2)CC1`, for which the Potency was > 20 µM (inactive).
In the case of `CCNc1ncc2nc(-c3ccc(OC)cc3)c(=O)n(Cc3cccc(OC)c3)c2n1`, the Potency is 4.61 µM (active).
With `CN(C)c1ccc(-c2cncnc2NCCN2CCOCC2)cc1`, the Potency was > 20 µM (inactive).
Take `O=C(Nc1cccc(F)c1)N1CCC2(CC1)CCN(C(=O)c1ccco1)CC2`: the Potency is > 20 µM (inactive).
In the case of `Cc1ccccc1-c1cc(N(C)Cc2ccco2)ncn1`, the Potency was > 20 µM (inactive).
Turning to `COCC(=O)N1CCC[C@@]2(CCN(C(=O)Nc3cccc(F)c3)C2)C1`, the Potency is > 20 µM (inactive).
As to `CN(C)c1ncc2nc(-c3cccs3)c(=O)n(Cc3cccs3)c2n1`, the Potency is > 4 µM (inactive).
For `COc1ccc(Oc2ncc3ncc(=O)n(CCc4ccccc4)c3n2)cc1`, the Potency is > 20 µM (inactive).
`COc1ccc(Nc2ncc3nc(-c4cccs4)c(=O)n(Cc4cccc(OC)c4)c3n2)cc1`: the Potency was 16 µM (inactive).
The same measure for `O=S(=O)(c1ccccc1)N1CCC[C@@]2(CCN(c3cccc(-c4ccccc4)c3)C2)C1`: > 20 µM (inactive); for `COc1cccc(Cn2c(=O)c(-c3ccccc3)nc3cnc(N(C)C)nc32)c1`: > 20 µM (inactive); for `CN(C)Cc1ccccc1-c1nccc(N(C)Cc2ccco2)n1`: > 20 µM (inactive).
Regarding `FC(F)(F)c1ccccc1-c1ccc2ncnc(NCc3cccs3)c2c1`, the Potency is > 20 µM (inactive).
As for `CC(C)CN1CC2(CCN(C(=O)c3ccco3)CC2)C1`, the Potency was > 20 µM (inactive).
In the case of `O=C(c1ccco1)N1CCC[C@@]2(CCN(Cc3nccs3)C2)C1`, the Potency is > 20 µM (inactive).
Regarding `Cn1cccc1C(=O)N1CCC2(CCCN(C(=O)Nc3cccc(C#N)c3)C2)CC1`, the Potency is > 20 µM (inactive).
As to `COc1cccc(-c2cncnc2NC2CCNCC2)c1`, the Potency is > 20 µM (inactive).
As to `Cc1noc(C)c1C(=O)N1CCC2(CC1)CCN(c1ncccn1)CC2`, the Potency was > 20 µM (inactive).
For `COc1ccc(-c2nc3cnc(N4CCOCC4)nc3n(C3CC3)c2=O)cc1`, the Potency was > 20 µM (inactive).
`COc1ccc(C(=O)N2CCC3(CC2)CN(c2cccc(-c4ccccc4)c2)C3)cc1`: the Potency is > 20 µM (inactive).
As to `N#Cc1cccc(-c2nc(NCc3ccccc3)c3ccccc3n2)c1`, the Potency is > 20 µM (inactive).
As for `COc1ccc(-n2c(=O)c(-c3ccccc3)nc3cncnc32)cc1`, the Potency is > 20 µM (inactive).
For the compound `COc1ccc(C(=O)N2CCC3(CC2)CCN(c2ccccn2)CC3)cc1`, the Potency was > 20 µM (inactive).
As to `O=C(Nc1cccc(F)c1)N1CC[C@@]2(CCCN(S(=O)(=O)c3ccccc3)C2)C1`, the Potency was > 20 µM (inactive).
For `COCCNc1ncncc1-c1c(C)noc1C` the value was > 20 µM (inactive).
Consider `COc1ccc(-n2c(=O)c(-c3cccs3)nc3cnc(N4CCN(C)CC4)nc32)cc1`, for which the Potency is > 20 µM (inactive).
For `O=C(c1cnccn1)N1CCC2(CC1)CN(Cc1nccs1)C2` the value was > 20 µM (inactive).
The same measure for `CS(=O)(=O)Nc1cccc(-c2cncnc2NCc2cccnc2)c1`: > 20 µM (inactive).
Take `CN1CCN(c2ncc3nc(-c4ccccc4)c(=O)n(CCC#N)c3n2)CC1`: the Potency is > 20 µM (inactive).
As to `COc1cccc(Cn2c(=O)c(-c3cccs3)nc3cnc(N4CCNCC4)nc32)c1`, the Potency is > 20 µM (inactive).
As for `Cc1cccc(CNc2ncncc2-c2ccc(C(=O)N(C)C)cc2)c1`, the Potency was > 20 µM (inactive).
In the case of `COc1ccccc1CCn1c(=O)c(-c2ccc(Cl)cc2)nc2cncnc21`, the Potency was > 20 µM (inactive).
For `COc1ccccc1CNc1ncnc2ccc(-c3cccc(NS(C)(=O)=O)c3)cc12` the value was > 20 µM (inactive).
In the case of `Cc1cnc(CNc2ccnc(-c3ccoc3)n2)cn1`, the Potency is > 20 µM (inactive).
Regarding `Cn1cccc1C(=O)N1CCC2(CCN(C(=O)Nc3cccc(F)c3)CC2)CC1`, the Potency was > 20 µM (inactive).
Consider `CS(=O)(=O)Nc1cccc(-c2nccc(Nc3ccc(F)cc3)n2)c1`, for which the Potency is > 20 µM (inactive).
For the compound `COCCn1c(=O)c(CCc2ccccc2)nc2cnc(Oc3cccc(Cl)c3)nc21`, the Potency was > 20 µM (inactive).
As for `CN(C)C(=O)c1ccc(-c2cncnc2NCc2cccnc2)cc1`, the Potency was > 20 µM (inactive).
The same measure for `COC(=O)N1CCC[C@@]2(CCN(c3ccccn3)C2)C1`: > 20 µM (inactive).

Source of the values: PubChem BioAssay (NCATS).
